In assay [1] the target is T1, AMP-activated protein kinase (AMPK) alpha-1/beta-1/gamma-1 (Homo sapiens) (UniProt P54619+Q9Y478+Q13131). The following applies: at 1 µM.
Assay [2] deals with T1, AMP-activated protein kinase (AMPK) alpha-1/beta-1/gamma-1 (Homo sapiens). The note with it: at 10 µM.
Assay [3] concerns the target T2, AMP-activated protein kinase, AMPK (Homo sapiens) (UniProt P54646+O43741+P54619+Q9UGJ0+Q9Y478+Q13131+Q9UGI9). The note with it: at 10 µM.
Assay [4] deals with T3, NUAK family SNF1-like kinase 1 (Homo sapiens) (UniProt O60285).
T3 sequence (whole entry): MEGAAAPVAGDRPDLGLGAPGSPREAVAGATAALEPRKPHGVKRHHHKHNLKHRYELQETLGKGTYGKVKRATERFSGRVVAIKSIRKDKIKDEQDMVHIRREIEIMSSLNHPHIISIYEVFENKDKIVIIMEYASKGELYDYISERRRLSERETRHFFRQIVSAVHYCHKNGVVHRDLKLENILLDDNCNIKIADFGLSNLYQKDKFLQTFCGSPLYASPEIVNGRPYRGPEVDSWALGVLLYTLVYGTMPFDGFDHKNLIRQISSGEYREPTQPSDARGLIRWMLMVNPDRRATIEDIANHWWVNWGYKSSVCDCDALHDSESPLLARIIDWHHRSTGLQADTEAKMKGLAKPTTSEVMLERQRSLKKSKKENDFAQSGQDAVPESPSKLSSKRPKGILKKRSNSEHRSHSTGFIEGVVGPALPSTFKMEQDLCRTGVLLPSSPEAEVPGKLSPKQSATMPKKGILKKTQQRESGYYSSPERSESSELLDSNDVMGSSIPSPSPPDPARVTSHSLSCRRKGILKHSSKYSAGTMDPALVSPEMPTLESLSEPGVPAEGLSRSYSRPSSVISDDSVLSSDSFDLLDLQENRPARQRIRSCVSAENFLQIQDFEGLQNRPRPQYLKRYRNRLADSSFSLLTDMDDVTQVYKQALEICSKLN
The following applies: at 1 µM.

Assay [5] addresses T3, NUAK family SNF1-like kinase 1 (Homo sapiens). The note with it: at 10 µM.
For assay [6], the target named is T4, Mitogen-activated protein kinase kinase kinase 5 (Homo sapiens) (UniProt Q99683).
T4 sequence (whole entry): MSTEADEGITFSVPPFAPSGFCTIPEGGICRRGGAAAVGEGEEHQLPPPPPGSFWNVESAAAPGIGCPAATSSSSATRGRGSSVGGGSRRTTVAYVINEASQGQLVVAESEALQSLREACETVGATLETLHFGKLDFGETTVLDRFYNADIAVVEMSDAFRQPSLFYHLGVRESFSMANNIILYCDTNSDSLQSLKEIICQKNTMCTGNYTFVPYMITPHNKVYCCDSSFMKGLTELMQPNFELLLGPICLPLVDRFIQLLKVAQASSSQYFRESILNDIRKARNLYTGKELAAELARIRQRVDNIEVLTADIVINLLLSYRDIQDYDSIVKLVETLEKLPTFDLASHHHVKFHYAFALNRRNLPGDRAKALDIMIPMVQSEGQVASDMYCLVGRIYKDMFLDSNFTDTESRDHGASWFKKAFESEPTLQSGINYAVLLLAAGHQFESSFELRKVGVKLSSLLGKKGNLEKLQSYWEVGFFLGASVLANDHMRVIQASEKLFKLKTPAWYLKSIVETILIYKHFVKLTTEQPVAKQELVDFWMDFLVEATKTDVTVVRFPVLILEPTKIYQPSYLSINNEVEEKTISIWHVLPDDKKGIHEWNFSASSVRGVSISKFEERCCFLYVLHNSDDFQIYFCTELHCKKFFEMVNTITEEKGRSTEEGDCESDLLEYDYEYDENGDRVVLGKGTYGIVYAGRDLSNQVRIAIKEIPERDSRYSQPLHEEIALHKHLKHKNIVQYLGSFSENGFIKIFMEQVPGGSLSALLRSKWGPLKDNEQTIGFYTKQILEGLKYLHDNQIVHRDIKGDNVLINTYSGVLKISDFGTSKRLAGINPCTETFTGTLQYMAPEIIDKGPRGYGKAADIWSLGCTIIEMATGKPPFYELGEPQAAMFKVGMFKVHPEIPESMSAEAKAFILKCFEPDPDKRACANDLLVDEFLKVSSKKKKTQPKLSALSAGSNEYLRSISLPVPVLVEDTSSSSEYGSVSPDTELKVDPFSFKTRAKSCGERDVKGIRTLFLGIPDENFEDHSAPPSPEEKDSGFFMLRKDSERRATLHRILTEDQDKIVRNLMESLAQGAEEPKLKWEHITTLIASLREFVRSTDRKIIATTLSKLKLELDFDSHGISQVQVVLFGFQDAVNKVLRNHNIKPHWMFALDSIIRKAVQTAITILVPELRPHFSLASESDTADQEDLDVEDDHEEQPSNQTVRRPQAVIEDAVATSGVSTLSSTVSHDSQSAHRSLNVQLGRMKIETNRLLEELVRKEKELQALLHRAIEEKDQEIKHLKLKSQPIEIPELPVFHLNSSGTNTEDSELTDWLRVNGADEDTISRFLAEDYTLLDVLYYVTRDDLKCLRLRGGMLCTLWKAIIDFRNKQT
The following applies: at 1 µM.

Assay [7] addresses Platelet-derived growth factor receptor alpha (Homo sapiens) (UniProt P16234). The following applies: at 10 µM.
Assay [8] concerns the target T5, 3-phosphoinositide-dependent protein kinase 1 (Homo sapiens) (UniProt O15530).
T5 sequence (whole entry): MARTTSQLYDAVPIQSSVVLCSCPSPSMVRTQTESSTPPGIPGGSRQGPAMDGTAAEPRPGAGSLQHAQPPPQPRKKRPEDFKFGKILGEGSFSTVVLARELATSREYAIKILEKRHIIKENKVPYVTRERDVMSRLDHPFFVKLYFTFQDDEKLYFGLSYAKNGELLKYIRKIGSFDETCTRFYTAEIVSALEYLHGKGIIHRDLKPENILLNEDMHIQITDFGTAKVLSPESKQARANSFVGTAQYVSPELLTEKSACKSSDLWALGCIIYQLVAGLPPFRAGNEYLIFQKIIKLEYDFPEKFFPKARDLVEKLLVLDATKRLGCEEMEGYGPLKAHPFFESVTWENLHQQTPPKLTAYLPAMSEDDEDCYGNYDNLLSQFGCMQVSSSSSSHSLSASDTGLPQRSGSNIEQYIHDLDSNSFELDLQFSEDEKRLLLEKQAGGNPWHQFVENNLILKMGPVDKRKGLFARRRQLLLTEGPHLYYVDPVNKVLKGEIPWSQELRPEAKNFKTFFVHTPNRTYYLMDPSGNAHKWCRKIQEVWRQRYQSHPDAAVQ
The following applies: at 10 µM.

Assay [9] deals with RAC-gamma serine/threonine-protein kinase (Homo sapiens) (UniProt Q9Y243). The following applies: at 10 µM.
The target of assay [10] is T6, Activin receptor type-1B (Homo sapiens) (UniProt P36896).
T6 sequence (whole entry): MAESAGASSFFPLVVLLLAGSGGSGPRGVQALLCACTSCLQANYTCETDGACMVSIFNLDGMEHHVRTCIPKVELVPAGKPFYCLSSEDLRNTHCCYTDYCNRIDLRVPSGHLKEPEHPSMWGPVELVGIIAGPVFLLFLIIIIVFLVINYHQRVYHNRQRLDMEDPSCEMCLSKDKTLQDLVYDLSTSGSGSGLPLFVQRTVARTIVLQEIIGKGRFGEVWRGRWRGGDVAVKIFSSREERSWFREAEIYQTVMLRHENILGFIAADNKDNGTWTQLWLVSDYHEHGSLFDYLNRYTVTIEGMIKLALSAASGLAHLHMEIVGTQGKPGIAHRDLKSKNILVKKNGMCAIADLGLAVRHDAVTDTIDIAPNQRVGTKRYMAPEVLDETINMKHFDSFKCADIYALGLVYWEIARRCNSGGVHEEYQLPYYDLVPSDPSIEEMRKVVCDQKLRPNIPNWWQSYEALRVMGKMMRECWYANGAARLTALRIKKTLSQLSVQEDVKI
The note with it: at 1 µM.

The target of assay [11] is T6, Activin receptor type-1B (Homo sapiens). The following applies: at 10 µM.
The target in assay [12] is Platelet-derived growth factor receptor alpha (Homo sapiens) (UniProt P16234). The following applies: at 1 µM.
In assay [13] the target is Platelet-derived growth factor receptor beta (Homo sapiens) (UniProt P09619). The note with it: at 10 µM.
Assay [14] deals with cAMP-dependent protein kinase catalytic subunit alpha (Homo sapiens) (UniProt P17612). The following applies: at 1 µM.
For assay [15] the target is unchanged. The following applies: at 10 µM.
The target in assay [16] is RAC-gamma serine/threonine-protein kinase (Homo sapiens) (UniProt Q9Y243). The note with it: at 1 µM.
The target of assay [17] is T2, AMP-activated protein kinase, AMPK (Homo sapiens). The note with it: at 1 µM.
Assay [18] addresses Platelet-derived growth factor receptor beta (Homo sapiens) (UniProt P09619). The note with it: at 1 µM.
Assay [19] deals with T5, 3-phosphoinositide-dependent protein kinase 1 (Homo sapiens). The note with it: at 1 µM.
In assay [20] the target is ALK tyrosine kinase receptor (Homo sapiens) (UniProt Q9UM73). The following applies: at 10 µM.

This note sets out measurements from ChEMBL document CHEMBL2218924, “A broad activity screen in support of a chemogenomic map for kinase signalling research and drug discovery” (Biochem J, 2013).

The structures appear in SMILES notation.

T1 sequence (P54619 whole entry): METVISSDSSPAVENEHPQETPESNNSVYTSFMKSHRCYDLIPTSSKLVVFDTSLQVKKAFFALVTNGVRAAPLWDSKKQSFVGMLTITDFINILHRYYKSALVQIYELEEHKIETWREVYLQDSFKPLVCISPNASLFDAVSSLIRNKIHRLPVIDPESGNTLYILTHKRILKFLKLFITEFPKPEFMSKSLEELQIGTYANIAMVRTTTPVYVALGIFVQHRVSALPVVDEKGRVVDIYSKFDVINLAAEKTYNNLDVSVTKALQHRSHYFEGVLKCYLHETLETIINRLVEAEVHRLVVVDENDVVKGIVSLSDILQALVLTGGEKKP
T1 sequence (Q13131 whole entry partner): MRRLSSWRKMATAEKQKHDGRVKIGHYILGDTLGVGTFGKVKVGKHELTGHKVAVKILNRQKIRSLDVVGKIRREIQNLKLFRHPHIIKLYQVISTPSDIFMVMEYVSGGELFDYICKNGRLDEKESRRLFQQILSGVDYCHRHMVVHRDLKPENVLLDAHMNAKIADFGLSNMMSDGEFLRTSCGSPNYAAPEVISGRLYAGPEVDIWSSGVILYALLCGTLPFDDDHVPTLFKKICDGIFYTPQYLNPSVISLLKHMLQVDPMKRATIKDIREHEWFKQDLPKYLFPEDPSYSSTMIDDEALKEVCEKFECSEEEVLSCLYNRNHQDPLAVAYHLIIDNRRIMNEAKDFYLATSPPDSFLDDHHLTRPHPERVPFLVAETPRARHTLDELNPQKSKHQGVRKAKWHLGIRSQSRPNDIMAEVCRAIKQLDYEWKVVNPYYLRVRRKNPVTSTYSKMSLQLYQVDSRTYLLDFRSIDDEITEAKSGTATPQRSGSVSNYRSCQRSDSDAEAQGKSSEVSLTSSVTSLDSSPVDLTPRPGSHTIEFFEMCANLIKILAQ
T1 sequence (Q9Y478 2-270 partner limits assumed): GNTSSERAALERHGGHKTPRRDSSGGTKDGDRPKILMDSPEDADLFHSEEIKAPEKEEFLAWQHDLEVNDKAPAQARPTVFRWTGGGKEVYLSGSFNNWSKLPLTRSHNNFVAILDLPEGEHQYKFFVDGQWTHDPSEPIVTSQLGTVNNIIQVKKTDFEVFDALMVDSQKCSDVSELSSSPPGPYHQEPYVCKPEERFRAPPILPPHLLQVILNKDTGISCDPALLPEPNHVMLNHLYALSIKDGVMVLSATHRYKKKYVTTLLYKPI
Sequence of Platelet-derived growth factor receptor alpha (Homo sapiens) (P16234 whole entry): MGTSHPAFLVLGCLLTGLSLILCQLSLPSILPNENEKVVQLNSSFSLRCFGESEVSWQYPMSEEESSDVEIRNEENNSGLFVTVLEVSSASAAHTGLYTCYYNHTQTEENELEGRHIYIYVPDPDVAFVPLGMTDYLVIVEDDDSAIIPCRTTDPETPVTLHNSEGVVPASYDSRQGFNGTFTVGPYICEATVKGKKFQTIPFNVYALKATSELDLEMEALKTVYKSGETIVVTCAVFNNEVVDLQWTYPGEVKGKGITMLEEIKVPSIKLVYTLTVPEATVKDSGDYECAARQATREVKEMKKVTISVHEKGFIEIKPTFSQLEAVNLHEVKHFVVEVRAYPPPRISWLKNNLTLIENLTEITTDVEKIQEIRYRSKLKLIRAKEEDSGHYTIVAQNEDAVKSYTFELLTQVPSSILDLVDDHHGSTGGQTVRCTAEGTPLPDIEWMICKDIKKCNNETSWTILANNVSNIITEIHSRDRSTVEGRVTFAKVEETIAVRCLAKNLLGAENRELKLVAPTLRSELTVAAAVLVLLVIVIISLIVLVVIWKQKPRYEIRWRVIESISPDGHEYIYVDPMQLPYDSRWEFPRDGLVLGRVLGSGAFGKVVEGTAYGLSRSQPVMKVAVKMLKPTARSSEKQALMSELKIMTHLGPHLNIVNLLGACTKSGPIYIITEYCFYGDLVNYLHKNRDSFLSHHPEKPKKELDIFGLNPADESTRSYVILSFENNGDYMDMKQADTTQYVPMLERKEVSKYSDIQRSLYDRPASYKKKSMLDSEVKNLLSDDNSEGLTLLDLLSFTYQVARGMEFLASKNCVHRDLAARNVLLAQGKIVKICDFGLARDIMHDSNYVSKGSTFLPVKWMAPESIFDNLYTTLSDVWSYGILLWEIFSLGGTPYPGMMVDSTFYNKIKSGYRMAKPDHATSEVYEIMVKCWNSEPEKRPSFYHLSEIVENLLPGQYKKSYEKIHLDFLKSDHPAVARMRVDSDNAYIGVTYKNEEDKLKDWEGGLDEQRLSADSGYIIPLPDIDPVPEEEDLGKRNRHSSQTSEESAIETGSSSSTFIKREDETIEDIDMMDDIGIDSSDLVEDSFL
Sequence of RAC-gamma serine/threonine-protein kinase (Homo sapiens) (Q9Y243 whole entry): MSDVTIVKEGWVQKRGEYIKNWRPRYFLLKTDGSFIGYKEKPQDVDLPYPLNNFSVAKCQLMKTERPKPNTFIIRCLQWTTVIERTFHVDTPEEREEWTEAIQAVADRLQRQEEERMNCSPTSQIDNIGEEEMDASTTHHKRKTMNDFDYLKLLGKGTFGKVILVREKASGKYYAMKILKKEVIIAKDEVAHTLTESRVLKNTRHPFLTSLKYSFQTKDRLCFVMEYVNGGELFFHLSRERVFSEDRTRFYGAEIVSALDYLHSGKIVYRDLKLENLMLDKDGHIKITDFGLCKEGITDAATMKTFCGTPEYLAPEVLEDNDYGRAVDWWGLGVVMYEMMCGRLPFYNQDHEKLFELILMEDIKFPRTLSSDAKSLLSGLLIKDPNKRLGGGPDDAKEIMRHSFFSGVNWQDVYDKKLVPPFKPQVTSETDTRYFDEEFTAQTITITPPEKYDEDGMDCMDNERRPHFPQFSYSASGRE
Sequence of Platelet-derived growth factor receptor beta (Homo sapiens) (P09619 whole entry): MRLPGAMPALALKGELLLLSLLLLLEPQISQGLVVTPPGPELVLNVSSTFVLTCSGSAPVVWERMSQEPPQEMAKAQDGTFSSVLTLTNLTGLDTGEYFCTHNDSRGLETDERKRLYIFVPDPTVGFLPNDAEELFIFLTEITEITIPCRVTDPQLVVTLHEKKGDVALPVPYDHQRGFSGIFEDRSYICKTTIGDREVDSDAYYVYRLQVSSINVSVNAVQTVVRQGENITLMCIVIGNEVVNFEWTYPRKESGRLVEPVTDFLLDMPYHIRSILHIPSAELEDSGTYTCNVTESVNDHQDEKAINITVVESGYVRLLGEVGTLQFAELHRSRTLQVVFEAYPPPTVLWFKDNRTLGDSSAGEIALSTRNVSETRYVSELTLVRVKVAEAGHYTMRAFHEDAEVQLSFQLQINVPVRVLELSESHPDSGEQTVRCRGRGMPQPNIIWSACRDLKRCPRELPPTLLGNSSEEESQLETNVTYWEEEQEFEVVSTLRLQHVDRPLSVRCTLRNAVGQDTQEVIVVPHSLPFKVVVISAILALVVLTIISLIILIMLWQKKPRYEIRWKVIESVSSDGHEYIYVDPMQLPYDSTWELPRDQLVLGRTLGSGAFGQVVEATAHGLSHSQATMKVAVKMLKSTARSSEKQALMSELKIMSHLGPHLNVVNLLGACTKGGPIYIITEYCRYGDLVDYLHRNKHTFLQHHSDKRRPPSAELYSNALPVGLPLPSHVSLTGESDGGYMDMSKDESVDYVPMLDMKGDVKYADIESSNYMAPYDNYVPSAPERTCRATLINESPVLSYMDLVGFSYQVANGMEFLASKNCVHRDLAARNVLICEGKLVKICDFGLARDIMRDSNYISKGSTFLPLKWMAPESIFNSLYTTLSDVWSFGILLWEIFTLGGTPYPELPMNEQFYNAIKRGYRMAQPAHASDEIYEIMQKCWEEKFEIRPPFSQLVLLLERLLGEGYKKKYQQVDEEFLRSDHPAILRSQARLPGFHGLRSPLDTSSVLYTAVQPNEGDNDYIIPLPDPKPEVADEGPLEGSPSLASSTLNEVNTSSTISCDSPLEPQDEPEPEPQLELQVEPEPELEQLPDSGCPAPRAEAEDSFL

Regarding `Nc1ncnc2c1cnn2-c1ccccc1`, the residual activity worked out at 96% in [1]; 90% in [2]; 83% in assay [3]; 99% in assay [4]; 87% in assay [5]; 100% in [6]. For the same compound, the residual activity was 101% in assay [7], 87% in assay [8] and 73% in assay [9].

On to `Oc1cccc(-c2nc(N3CCOCC3)c3oc4ncccc4c3n2)c1`, for which the residual activity came to 148% in [10]; 92% in assay [11]; 98% in [4]; 99% in assay [5]; 127% in [12]; 98% in assay [13]. Further, the residual activity in assay [14] amounted to 95%; in [15], 85%; in assay [16], 95%; in [9], 95%.

For `O=C1Cc2c([nH]c3ccc([N+](=O)[O-])cc23)-c2ccccc2N1`, the residual activity in assay [1] was 48%; in assay [2] it was 40%; in assay [17], 18%; in [3], 36%; in [4] it was 10%; in assay [5] it was 9%. Also, the residual activity in assay [6] is 106%; in [12], 109%; in assay [7] it was 112%; in assay [18], 107%; in [13], 100%; in assay [19] it was 45%. Further, the residual activity came to 45% in assay [8] and 118% in assay [16].

Turning to `CC(C)(C)c1nc2c3ccc(F)cc3c3c(=O)[nH]ccc3c2[nH]1`, the residual activity came out at 11% in assay [20]; 33% in assay [1]; 31% in assay [2]; 20% in assay [17]; 23% in assay [3]; 8% in assay [4]. The residual activity is 9% in [5]; 81% in assay [6]; 102% in assay [12]; 3% in assay [19]; 1% in assay [8]; 60% in assay [16]. In addition, the residual activity in assay [9] is 63%.

With `O=S(=O)(NCCNC/C=C/c1ccc(Br)cc1)c1cccc2cnccc12`, the residual activity in assay [1] came to 52%; in assay [2], 15%; in assay [17], 60%; in assay [3], 19%; in assay [4], 42%; in assay [5] it was 11%. In addition, the residual activity in assay [14] was 2%; in assay [15] it was 6%; in [16], 31%; in [9] it was 4%.

Turning to `N#C/C(=C\c1ccc(O)c(O)c1)C(=O)NCc1ccccc1`, the residual activity in assay [1] came to 87%; in assay [2] it was 53%; in [17], 124%; in [3], 70%; in assay [4], 100%; in [5], 100%. In addition, the residual activity in assay [12] is 122%; in assay [7], 100%; in [14], 76%; in assay [15], 75%; in assay [9], 83%.

On to `COc1ccc(COc2ccc(Cc3cnc(N)nc3N)cc2OC)cc1`, for which the residual activity in [10] is 120%; in [11], 119%; in assay [3] it was 82%.

Regarding `NC(=O)c1cccc(-c2cc(Nc3ccc(OC(F)(F)F)cc3)ncn2)c1`, the residual activity in assay [1] stood at 99%; in [2], 93%; in [3], 83%; in [5] it was 90%; in assay [6] it was 90%.

Take `O=c1cc(N2CCNCC2)oc2c(-c3ccccc3)cccc12`: the residual activity is 49% in assay [20]; 95% in assay [1]; 75% in assay [2]; 71% in assay [3]; 91% in assay [4]; 82% in assay [5]. Besides, the residual activity in assay [6] was 90%; in [18] it was 99%; in assay [13], 88%; in assay [14] it was 72%; in assay [15], 83%; in assay [16], 85%. Also, the residual activity in assay [9] came to 85%.
